Reference: PubChem BioAssay AID492953 (The Scripps Research Institute Molecular Screening Center, 2010)
The whole screen tested about 340,000 compounds, of which about 4,200 (1.2%) were called active.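 How the source made its calls: active means inhibition above the mean of all tested compounds plus 3 SD (cut at about 24% in these data); inactive means the rest.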 The list comes from a sample in which actives are over-represented; it also holds similar structures and randomly drawn compounds.

molecular target: Platelet-activating factor acetylhydrolase IB subunit alpha2 (Homo sapiens) (UniProt P68402); experiment: PAFAH1B2 enzyme inhibitors, primary screen, biochemical, fluorescence polarization, human (AID 492953); details: recombinant PAFAH1B2, FP-rhodamine activity probe, at 3.39 µM, hits give high values;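 further: 0% = enzyme with DMSO and 100% = wells lacking PAFAH1B2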
Sequence (P68402 whole entry, looked up): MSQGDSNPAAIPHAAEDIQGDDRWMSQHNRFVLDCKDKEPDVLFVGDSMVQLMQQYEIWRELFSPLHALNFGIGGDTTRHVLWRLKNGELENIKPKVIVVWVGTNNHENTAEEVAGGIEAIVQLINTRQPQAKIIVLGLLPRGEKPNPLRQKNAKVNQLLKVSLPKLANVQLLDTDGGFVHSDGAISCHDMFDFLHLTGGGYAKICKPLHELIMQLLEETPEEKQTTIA

Structure (SMILES)	inhibition
O=S1(=O)CCO[C@H]2Cc3ccccc3[C@H]2N1Cc1ccccc1	27.8% (active)
Cc1ccc(O)c(CNc2nc3ccccc3[nH]2)c1	0.09% (inactive)
CN(C)c1ccc(S(=O)(=O)NCC(=O)NCC2CCCCC2)cc1[N+](=O)[O-]	8.33% (inactive)
O=c1[nH]c(/C=C/c2cccc(Br)c2)nc2ccccc12	1.93% (inactive)
Cc1c(C(=O)OCC(=O)N(CCC#N)c2ccccc2)oc2c1ccc1ccccc12	-1.31% (inactive)
Cc1ccc(C(=O)NCC(=O)OCC(=O)NC2CCCCCCC2)cc1	-0.8% (inactive)
Cc1ccc(NS(=O)(=O)c2ccc3c(c2)NC(=O)CO3)cc1	19.2% (inactive)
Cc1nn(-c2ccc(F)cc2)c(Cl)c1/C=C(/CCC(=O)O)c1nc2ccccc2s1	4.71% (inactive)
Cc1nn(-c2ncccn2)c2c1C(=O)CC(C)(C)C2Br (centres undefined)	3.5% (inactive)
CCCCC(=O)NNC(=S)NC(=O)C(c1ccccc1)c1ccccc1	27.4% (active)
COCc1[nH]nc2c1C(C1C=CCCC1)C(C#N)=C(N)O2 (centres undefined)	4.96% (inactive)
O=C(CCC(=O)N1CCN(S(=O)(=O)c2ccc(Cl)cc2)CC1)NCc1cccc(C(F)(F)F)c1	26.5% (active)
Cc1ccc(OCCNC(=O)CCNS(=O)(=O)c2ccc(Br)cc2)cc1	24.2% (active)
Cc1ccc(NC(=S)NCCc2ccc(Cl)cc2)c(C)c1	24.7% (active)
CCc1ccc(NC(=O)NC(C)c2ccc3c(c2)OCO3)cc1 (centres undefined)	4.07% (inactive)
COc1cccc(C(=O)Nc2nnc(S(=O)(=O)N(C)c3ccccc3)s2)c1	-2.38% (inactive)
COc1ccc(-c2cc(C(=O)NC(Cc3c[nH]c4ccccc34)C(=O)O)c(C)o2)cc1OC (centres undefined)	9.21% (inactive)

Structure (SMILES)	inhibition
CC12CCC(=O)N1C(C(=O)NCCN1C(=O)S/C(=C\c3ccccc3F)C1=O)CS2 (centres undefined)	-0.86% (inactive)
Cc1ccc(N(C(=O)c2ccc(CN3CCOCC3)o2)C(C(=O)NCCC(C)C)c2cccs2)c(C)c1 (centres undefined)	2.55% (inactive)
CC1CN(Cc2ccco2)C(=S)N(c2ccccc2)C1=O (centres undefined)	5.61% (inactive)
O=C(/C=C/c1ccccc1[N+](=O)[O-])OCC(=O)N1CCCC1	0.91% (inactive)
CCc1c(C)n([O-])c2c([n+]1=O)CCCCC2	7.72% (inactive)
CCOCCOC(=O)C1=C(C)NC(=O)NC1c1ccc2c(c1)OCO2 (centres undefined)	-0.7% (inactive)
Cc1ccc(S(=O)(=O)N(CCCN(C)C)Cc2ccc3c(c2)OCO3)cc1	1.52% (inactive)
O=c1[nH]c2ccccc2s1	4.32% (inactive)
N#Cc1ccc(C(c2nnnn2CCc2ccccc2)N2CCCCCC2)cc1 (centres undefined)	25.7% (active)
O=C(O)CSc1nnc(-c2ccc3c(c2)OCO3)n1-c1ccccc1	0.01% (inactive)
CCCc1[nH]nc2c1C(c1ccc(Br)s1)C(C#N)=C(N)O2 (centres undefined)	19.3% (inactive)
CC1=CC(=NNS(=O)(=O)c2ccc([N+](=O)[O-])cc2)CC(C)(C)C1	31.9% (active)
CCOC(=O)C1(Cc2ccccc2C)CCCN(C(=O)c2ccc(COC)o2)C1 (centres undefined)	5.55% (inactive)
Cc1ccc(S(=O)(=O)/N=C(/NC(=S)Nc2c(C)n(C)n(-c3ccccc3)c2=O)c2ccccc2)cc1	9.33% (inactive)
CCN(C(=O)CN1CCN(Cc2ccccc2)CC1)c1c(N)n(Cc2ccccc2)c(=O)[nH]c1=O	-0.83% (inactive)
COc1ccc(-c2cc(C(F)(F)F)nc(S(C)(=O)=O)n2)cc1OC	-1.46% (inactive)
COc1ccc(CNCCCNCc2ccc(OC)c(OC)c2)cc1OC	2.53% (inactive)
